Publication PMC4552634, “A New Set of Chemical Starting Points with Plasmodium falciparum Transmission-Blocking Potential for Antimalarial Drug Discovery” (PLoS ONE, 2015)
Out of some 13,000 compounds screened, about 3,200 (25%) showed an effect of 50% or more. This is one part of the list.

test system: P. falciparum stage V gametocytes; parameters: BacTiter-Glo ATP luminescence viability of purified stage V gametocytes in 384-well plates, per cent inhibition versus DMSO; details: 48 h, 5 µM; inhibitor

Structure (SMILES)	% Inhibition
COc1cc(OC)cc(-c2nn(-c3ccc([N+](=O)[O-])cc3C#N)c(=S)n2CC2CCCO2)c1 (stereo not drawn) [TCMDC-134716]	96.39%
COC(=O)c1cc(OC2CCOC2=O)cc2c1OC(C)(C)O2 (stereo not drawn) [TCMDC-131234]	42.88%
CN1CCN(CCCNCc2ccccc2-c2cccc(CNCc3ccc4c(c3)OCO4)c2)CC1 [TCMDC-140476]	103.3%
COc1cccc(-c2ccc3c(-c4ccc(F)cc4)cnc(N)c3c2)c1 [TCMDC-134514]	40.73%
Nc1nc(-c2ccc3c(Nc4ccc(F)c(Cl)c4)ccnc3c2)cs1 [TCMDC-138353]	24.85%
CN(c1ccc(NC(=O)Nc2cccc(Cl)c2)cc1)c1ccnc(N)n1 [TCMDC-138782]	0.5988%
O=C(NCCN1CCCCC1)c1cc2cc(-c3ccccc3)ccc2n1S(=O)(=O)c1ccccc1 [TCMDC-139102]	37.88%
Nc1ncc(-c2ccc3nccc(-c4ccncc4)c3c2)cc1S(=O)(=O)N1CCCCC1 [TCMDC-134265]	97.23%
COc1ccc(CN2CCC(N3CC(c4ccccc4)(c4ccccc4)OCC3=O)C2)c(O)c1 (stereo not drawn) [TCMDC-136339]	-23.12%
COc1ccc2ncc(F)c(CCN3CCC4(CC3)COC(c3cc5c(cn3)OCCO5)=N4)c2n1 [TCMDC-135741]	93.18%
Fc1ccc2[nH]c(-c3cccc(-c4ccc(CNCC5CCCO5)cc4)c3)nc2c1.O=C(O)C(F)(F)F (stereo not drawn) [TCMDC-133105]	-0.6383%
O=S(=O)(Nc1ccc(CCN2CCC(N3CCCCC3)CC2)cc1)c1cccc(C(F)(F)F)c1 [TCMDC-134090]	84.05%
CCN1CCN(CC(O)CNC(=O)Nc2ccc(Cl)cc2)CC1 (stereo not drawn) [TCMDC-134634]	26.07%
CC1(CCN2CCC(c3c[nH]c4cnccc34)CC2)CCCc2c(Br)cccc2C1=O (stereo not drawn) [TCMDC-141171]	95.16%
FC(F)(F)CNc1nc(Nc2ccc3ncccc3c2)nc2[nH]ccc12 [TCMDC-132120]	26.12%
CN(C)c1ccc(Br)c(Br)c1 [TCMDC-137228]	-4.164%
COc1cc(F)c2ncc(F)c(CCN3C[C@H](CNCc4ccc5c(n4)NC(=O)CS5)[C@H](O)C3)c2c1 [TCMDC-136333]	73.35%
CCN(CC)CCN(Cc1ccc(-c2ccc(C(F)(F)F)cc2)cc1)C(=O)Cn1c(CCc2cccc(F)c2F)nc(=O)c2cccnc21 [TCMDC-141013]	97.72%
CCCCN(CCCC)CCCCCCNc1c2ccccc2nc2ccccc12 [TCMDC-137519]	114.2%
CSC1=NC2(CC(c3cccc(C)c3)c3cc(Cl)c(O)cc3O2)CC(C)(C)N1 (stereo not drawn) [TCMDC-125563]	19.29%
O=c1c2ccccc2[nH]c2nc3ccccc3c(Nc3ccccc3)c12 [TCMDC-141996]	28.3%
Cc1cc(NC(=O)c2coc3cc(F)c(N4CC(C)N(C)C(C)C4)cc23)ccc1-n1ccnc1 (stereo not drawn) [TCMDC-141394]	18.23%
COCCN1CCN(Cc2cccc(-c3ccc(-c4nc5ccccc5[nH]4)cc3)c2)CC1 [TCMDC-133023]	-14.55%

Structure (SMILES)	% Inhibition
COC(=O)c1c(NC(=O)c2cccc(C(F)(F)F)c2)sc2c1CCN(Cc1ccccc1)C2 [TCMDC-125828]	-72.37%
Fc1cccc(Nc2nc(NCc3ccc(Cl)c(Cl)c3)nc(Nc3cccc(F)c3)n2)c1 [TCMDC-135139]	55.91%
O=C(N/C(=C/c1cccc([N+](=O)[O-])c1)c1nc2ccccc2[nH]1)c1cccc(Br)c1 [TCMDC-123667]	25.9%
CCC[C@@H](C(=O)NCCc1cccc(OC)c1)N1C(=O)c2c(ccc(OC)c2OC)C1C(=O)Nc1c(C)cccc1C (stereo partly drawn) [TCMDC-141135]	18.96%
CCCCC(CC)CN1C(=O)C(c2ccccc2)(c2ccccc2)N=C1N (stereo not drawn) [TCMDC-136814]	-93.32%
CNC(=O)CNC(=O)COc1cccc2ccccc12 [TCMDC-131646]	8.257%
CC[C@H](C)CNC(=O)c1cncc(-c2cccc(CN3CCC(N4CCCC4)CC3)c2)c1 [TCMDC-134226]	16.8%
N#Cc1ccc(N2CCN(Cc3cccc(-c4ccc(-c5nc6ccccc6[nH]5)cc4)c3)CC2)nc1.O=C(O)C(F)(F)F [TCMDC-133937]	5.421%
Cc1cccc2[nH]c(-c3ccc(-c4cccc(NC(=O)Nc5ccc(F)c(F)c5F)c4)cc3)nc12 [TCMDC-133234]	-5.873%
N=C(N)CCN(Cc1ccccc1)c1ccc(Cl)cc1 [TCMDC-131835]	9.979%
CCCCOC(=O)c1ccc(NC(=O)Nc2ccc(Cn3ncc(N4CCCNCC4)c(Cl)c3=O)cc2)cc1 [TCMDC-133323]	-2.086%
c1cc(Cc2ccc(Nc3c4ccccc4nc4ccccc34)cc2)cc(Nc2c3ccccc3nc3ccccc23)c1 [TCMDC-137793]	84.71%
Cc1ccc(NC(=O)Nc2cccc(Cl)c2)cc1-c1ccc(C(=O)Nc2ccncc2)cc1 [TCMDC-133699]	10.77%
Cc1cc(N[C@@H](Cc2ccccc2)C(=O)NCCOc2ccccc2)nc(NCCc2ccccc2)n1 [TCMDC-134869]	38.23%
COC1(C)Oc2ccc3cccc([N+](=O)[O-])c3c2C1=O (stereo not drawn) [TCMDC-131378]	-5.605%
COc1ccc(C2C(C(=O)OC3CCCCC3)=C(C)NC3=C2C(=O)CCC3)cc1Br (stereo not drawn) [TCMDC-125070]	-15.5%
COCCSc1nc2scc(C)c2c(=O)n1Cc1cccc(OC)c1 [TCMDC-134420]	25.73%
O=c1ccc2ccc(F)c3c2n1CC3CN1CCC(NCc2cccc(-c3cccs3)c2)CC1 (stereo not drawn) [TCMDC-134415]	19.28%
CCN(CCCN1CCCCC1)c1cc(C)nc(Nc2ccc(Br)cc2F)n1 [TCMDC-132428]	4.971%
Cc1cccc(CNc2nc(C)cc(NCCC(=O)NCc3cccc(F)c3)n2)c1 [TCMDC-134882]	28.72%
COc1ccc(NC(=O)c2ccc(-c3nc(-c4ccc(Cl)cc4)cs3)cc2)cc1N1CCN(C)CC1 [TCMDC-138685]	18.54%
Cc1ccccc1Oc1nc2ccccc2nc1SCC(=O)NC(C)C [TCMDC-124733]	-10.37%
